Experimental findings from PubChem BioAssay (NCI) are described below.

About 79,000 compounds went through this panel and 15% of them were active in at least one assay; those are over-represented in the sample as a whole. A number with no mark means an inactive call. Calls of active or inactive are those of the source. No stated cut-off is given here; in the data, active means growth inhibition above about 70%; inactive means the rest.

Test [1] can be described thus: NCI Yeast Anticancer Drug Screen. Data for the rad50 strain (AID 155).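 Further: 0% = growth of vehicle-only cultures of the same strain.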 To be noted: S. cerevisiae rad50 strain growth inhibition; at 50.0 µM; hits give high values. The gist of the method: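 Relative growth inhibition (compound vs vehicle) was measured in yeast with a defined repair-gene alteration.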
The nature of test [2]: NCI Yeast Anticancer Drug Screen. Data for the mec2-1 strain (AID 157). To be noted: S. cerevisiae mec2-1 strain, at 50.0 µM, hits give high values. In short, it runs like this: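 Mutant yeast (mec2-1) grown with compound; growth inhibition relative to vehicle control reported.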
Test [3] in a line: NCI Yeast Anticancer Drug Screen. Data for the sgs1 mgt1 strain (AID 161).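 Further: 0% = growth of cultures given vehicle only.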 The conditions noted are these: S. cerevisiae sgs1 mgt1 strain, at 50.0 µM, hits give high values. The gist of the method:
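Growth of a repair-deficient yeast mutant was monitored after compound treatment and expressed as inhibition relative to vehicle-treated cultures.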

Test [4] is described as follows: NCI Yeast Anticancer Drug Screen. Data for the cln2 rad14 strain (AID 165).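 Further: 0% = growth equal to vehicle treated cultures.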 To be noted: S. cerevisiae cln2 rad14 strain, at 50.0 µM, hits give high values. The gist of the method: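 Readout is yeast growth inhibition versus vehicle-treated controls, using a strain with cln2 and rad14 alterations exposed to compound.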
Test [5] in a line: NCI Yeast Anticancer Drug Screen. Data for the bub3 strain (AID 167). To be noted: S. cerevisiae bub3 mutant strain, at 50.0 µM, hits give high values. The gist of the method:
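Screening used yeast with an engineered genetic alteration affecting cell cycle control. Compound-exposed cultures were compared with vehicle cultures, and reduced growth was taken as inhibition.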

Test [6] is described as follows: NCI Yeast Anticancer Drug Screen. Data for the mlh1 rad18 strain (AID 175). To be noted: S. cerevisiae mlh1 rad18 strain growth inhibition; at 50.0 µM; hits give high values. The gist of the method: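 Genetically defined yeast (DNA repair-deficient) exposed to compounds; growth inhibition determined relative to vehicle.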

Consider `O=c1/c(=C/c2ccccc2F)sc2nc3ccccc3n12`, for which the growth inhibition in test [1] is -2.85%; in test [2], -11.3%; in test [3] it was 12.2%; in test [4], 29%; in test [5], 21.1%; in test [6], 12.3%.
As to `CCCCCCCCCCCCCCCC[N+](C)(C)CC#CCCl`, the growth inhibition in test [1] was -3.15%; in test [2], 99.5% (active); in test [3] it was 48.6%; in test [4] it was 98.7% (active); in test [5] it was 99.3% (active); in test [6], 48.8%.
For `COc1ccc(N(C)S(=O)(=O)c2ccccc2)cc1`, the growth inhibition is 15.1% in test [1]; -8.9% in test [2]; -3.65% in test [3]; 10.8% in test [4]; 0.1% in test [5]; 15.8% in test [6].
Take `O=C1/C(=C/c2ccccc2)SC(=S)N1C1OC(CO)C(O)C(O)C1O` (stereo not drawn): the growth inhibition is 3.45% in test [1]; 11.8% in test [2]; -8.4% in test [3]; 8.95% in test [4]; -3.95% in test [5]; 6.9% in test [6].
`N#CC(CCc1nc(N)nc(N)n1)(CCc1nc(N)nc(N)n1)c1ccccc1`: the growth inhibition is -6.7% in test [1]; -19.1% in test [2]; 1.9% in test [3]; -45.7% in test [4]; -1.2% in test [5]; -14.9% in test [6].
For `C(=Nc1ccccc1-c1ccccc1N=Cc1ccccc1)c1ccccc1`, the growth inhibition is 7.6% in test [1]; 7.3% in test [2]; -1.25% in test [3]; 7.2% in test [4]; -7.75% in test [5]; -17.9% in test [6].
Turning to `C=CCc1cc(OC)c2c(c1)C(OC)CC(c1ccc(OC)c(OC)c1)O2` (stereo not drawn), the growth inhibition in test [1] was -3.7%; in test [2], -34.3%; in test [3] it was -6.05%; in test [4] it was 12.6%; in test [5], -12.7%; in test [6], -17.9%.
Consider `Nc1nc2c(C(=O)NCc3cccs3)nnn2c2cccc(Cl)c12`, for which the growth inhibition is -6.25% in test [1]; -1.45% in test [2]; -5.35% in test [3]; 4.2% in test [4]; -20.3% in test [5]; 7.05% in test [6].
For the molecule `NN1C(=O)CC(c2cccc(Cl)c2)C1=O` (stereo not drawn), the growth inhibition is 1.7% in test [1]; 4.55% in test [2]; -2.4% in test [3]; 21.9% in test [4]; -2.6% in test [5]; 32.3% in test [6].
For `COc1cccc(C=Nc2ccc(N(C)C)cc2)c1O.COc1cccc(C=Nc2ccc(N(C)C)cc2)c1O.[Co]`, the growth inhibition in test [1] was 31.4%; in test [2], 5.55%; in test [3], 14.6%; in test [4], 2.9%; in test [5] it was 8.25%; in test [6], -2.3%.
In the case of `O=C1OCCN1N1C(=O)CC2(CCN(Cc3ccccc3)CC2)C1=O`, the growth inhibition in test [1] is -10.8%; in test [2] it was 3%; in test [3] it was -0.95%; in test [4] it was 1.15%; in test [5], 0.25%; in test [6] it was -17.8%.
As to `CC1(C)CC(C)(O)N(CCc2ccccc2)C(=S)N1` (stereo not drawn), the growth inhibition is -6.55% in test [1]; 2.7% in test [2]; 8.8% in test [3]; -17.1% in test [4]; 5.15% in test [5]; 2.45% in test [6].
Take `OC(c1ccccc1)(c1ccccc1)c1nc2ccccc2[nH]1`: the growth inhibition in test [1] was 2.7%; in test [2], -1.75%; in test [3], 14.2%; in test [4] it was -19.8%; in test [5], -0.1%; in test [6], -0.9%.
On to `O=C(c1ccco1)N(C(=S)N1CCN(c2ccccc2)CC1)c1ccccc1`, for which the growth inhibition was -79.7% in test [1]; -24.4% in test [2]; -35.5% in test [3]; -4.4% in test [4]; -18.1% in test [5]; -35.2% in test [6].
Consider `Cc1cccc(NC(=O)Nc2ccccc2)n1`, for which the growth inhibition in test [1] was 4.65%; in test [2], 0.9%; in test [3], 9.55%; in test [4], -71.5%; in test [5], -18.9%; in test [6], -10.1%.
On to `Cn1c(N2CCCC2)c(C=O)c(=O)n(C)c1=O`, for which the growth inhibition in test [1] was 4.5%; in test [2] it was 1.45%; in test [3], 8.6%; in test [4], 21.3%; in test [5], -10.9%; in test [6] it was -15.1%.
For `O=[N+]([O-])c1ccccc1S(=O)c1ccccc1` (stereo not drawn), the growth inhibition in test [1] is -1.65%; in test [2], -0.15%; in test [3] it was -4.3%; in test [4] it was 11.2%; in test [5], -6.5%; in test [6], -6.25%.
As for `c1ccc(/N=C2\c3ccccc3CN2c2ccccn2)nc1`, the growth inhibition in test [1] was -21.9%; in test [2], 3.75%; in test [3], -7.6%; in test [4], -3.75%; in test [5], 9%; in test [6] it was -1.35%.
Regarding `CN1CC(O)CN(C)C1=S`, the growth inhibition in test [1] was -9.05%; in test [2], -8.2%; in test [3] it was 1.6%; in test [4], -34.6%; in test [5] it was -7.9%; in test [6], -5%.
For the molecule `COc1ccc(C2OC3=C(Nc4ccc([N+](=O)[O-])cc4N3)C2=O)cc1` (stereo not drawn), the growth inhibition was -7.25% in test [1]; -19.3% in test [2]; -16.8% in test [3]; -5.35% in test [4]; -37.9% in test [5]; -5.8% in test [6].
With `CC(NC(=O)C(N)CC(=O)O)NC(=O)N(C)C(C)(C)C` (stereo not drawn), the growth inhibition in test [1] was -8.5%; in test [2], 1.75%; in test [3], 2.1%; in test [4], 2.65%; in test [5], 25.4%; in test [6], -44.2%.
As to `CC/C(=C\c1ccccc1OC)c1ccncc1`, the growth inhibition is 14.2% in test [1]; -0.1% in test [2]; 30.4% in test [3]; 12.2% in test [4]; 36.6% in test [5]; 1.55% in test [6].
Take `CC1=NN(c2ccccc2)C(=O)/C1=C\c1ccc([N+](=O)[O-])cc1`: the growth inhibition in test [1] was 25.9%; in test [2], 29.1%; in test [3] it was 28.4%; in test [4], 18.9%; in test [5], 18.4%; in test [6], 19.5%.
Consider `COC(C(=O)CN(C)C)(c1ccccc1)c1ccccc1`, for which the growth inhibition in test [1] was 4%; in test [2], -11.1%; in test [3], -1.85%; in test [4] it was 6.45%; in test [5], -26.8%; in test [6] it was 23.5%.
On to `Nc1ccccc1C(=O)ONC(=O)c1ccccc1`, for which the growth inhibition in test [1] was 99.5% (active); in test [2], 99.6% (active); in test [3], 99.5% (active); in test [4] it was 99% (active); in test [5], 99.3% (active); in test [6], 99.3% (active).
On to `COc1ccc(C(O)C(c2ccc(OCc3ccccc3)cc2)c2ccc(OCc3ccccc3)cc2)cc1` (stereo not drawn), for which the growth inhibition in test [1] was 1.05%; in test [2], -27.9%; in test [3], -5.15%; in test [4], -4.25%; in test [5] it was -29.2%; in test [6], -22.4%.
On to `CN(Cc1cnc2nc(N)nc(N)c2n1)c1ccc(C(=O)NC(CCCCN)C(=O)O)cc1` (stereo not drawn), for which the growth inhibition in test [1] was -0.05%; in test [2], -9.4%; in test [3] it was -0.05%; in test [4], -15.8%; in test [5], -2.05%; in test [6], 30.9%.
For the molecule `C=C(C)C(=O)Nc1ccc(NS(=O)(=O)c2ccc(C(C)CC)cc2)c(O)c1` (stereo not drawn), the growth inhibition in test [1] was 9.3%; in test [2] it was -8.7%; in test [3], 18.1%; in test [4] it was 35.5%; in test [5] it was 14.9%; in test [6], 1.2%.
With `COc1c(O)c(O)c2c(c1O)C(=O)c1cc(C)cc(O)c1C2=O`, the growth inhibition in test [1] was -16.3%; in test [2] it was -27%; in test [3], -22.7%; in test [4], -8.45%; in test [5], -30%; in test [6], -19.4%.
Take `O=[N+]([O-])c1ccc(Cc2ncnc3c2ncn3C2OC(CO)C(O)C2O)cc1` (stereo not drawn): the growth inhibition in test [1] was 5.1%; in test [2], -13.2%; in test [3] it was -16.4%; in test [4], -0.95%; in test [5], 2.15%; in test [6], -18.9%.
As to `c1ccc2c(c1)oc1cc3c(cc12)n1nnnc1c1cccn31`, the growth inhibition is 9% in test [1]; -1.25% in test [2]; -3.45% in test [3]; 16.4% in test [4]; 4.6% in test [5]; -7.8% in test [6].
`CCOc1c(Cc2ccccc2)c(=O)n2c3ccccc3n(CC)c2c1C#N`: the growth inhibition in test [1] is -4.75%; in test [2], -6.05%; in test [3], 0.25%; in test [4], -11.8%; in test [5] it was -29.9%; in test [6] it was -10.8%.
As to `CCCCOS(=O)OCCCC`, the growth inhibition in test [1] is 22.7%; in test [2] it was 29.5%; in test [3], -6.1%; in test [4], 13.2%; in test [5], 0.15%; in test [6] it was -14.8%.
Consider `CCO/C=C(/C#N)C(=O)OCC`, for which the growth inhibition is -6.8% in test [1]; -11.9% in test [2]; -20.3% in test [3]; -27.6% in test [4]; -14.3% in test [5]; 0.85% in test [6].
As for `O=C(N/N=C\c1ccc2c(c1)CCC2)c1cccc2ccccc12`, the growth inhibition in test [1] is -5.9%; in test [2] it was 1.35%; in test [3], -11.9%; in test [4], -6.1%; in test [5], 10.2%; in test [6], -2.9%.
`CCCCc1ccc(O)c(CN(CC)CC)c1`: the growth inhibition was 10.8% in test [1]; -8.2% in test [2]; -11.6% in test [3]; -23.6% in test [4]; -6.8% in test [5]; -2.9% in test [6].
`Nc1nc(SCc2ccccc2Cl)cc(C(=O)O)n1`: the growth inhibition was 31.6% in test [1]; 34.7% in test [2]; 47.2% in test [3]; 4.15% in test [4]; 44% in test [5]; 53% in test [6].
On to `CCC[n+]1ccccc1C`, for which the growth inhibition in test [1] was -0.95%; in test [2] it was 19.4%; in test [3] it was -4.3%; in test [4], 1.35%; in test [5], 7.9%; in test [6], 3.65%.
